# The supplement of paper PMC4166925
# ± gives the standard deviation of the averaged measurements. In all, about 33,000 sequences were measured (“E-score (dimensionless, -0.5 to 0.5)”: median about -0.049, highest 2% from about 0.37 on). What follows is part of a selection rich in the highest values, with near analogues and random picks from the rest.
# System: T1, PmTbr T-box DNA-binding domain (GST fusion)
# T1 sequence: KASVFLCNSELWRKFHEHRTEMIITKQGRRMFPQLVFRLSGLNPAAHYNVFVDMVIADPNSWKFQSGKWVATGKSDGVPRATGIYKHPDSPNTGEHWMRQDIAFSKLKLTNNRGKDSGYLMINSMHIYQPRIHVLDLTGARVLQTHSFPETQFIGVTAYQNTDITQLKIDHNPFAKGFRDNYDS
# Assay: PBM E-score of 8-mer (E-score (dimensionless, -0.5 to 0.5)); Tbr is Tbrain of the sea star Patiria miniata (Pm) or the sea urchin Strongylocentrotus purpuratus (Sp); higher = stronger binding preference
# Conditions: the construct has about 5 more residues each side
# In short: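 Universal Agilent oligonucleotide arrays, made double-stranded by primer extension, were incubated with 200 nM GST-fused Tbr T-box DNA-binding domain in PBS (pH 7.5). The protein was expressed in BL21 E. coli at 20 °C and purified by glutathione affinity chromatography. After scanning and quantification, the Universal PBM Analysis Suite assigned an enrichment E-score to each ungapped 8-mer, averaged over duplicate arrays.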
row,Sequence,PBM E-score of 8-mer
1,GGGGGTTA,-0.158 ± 0.1
2,AAACCCGG,-0.207 ± 0.0074
3,GGTGTAAC,0.363 ± 0.027
4,GTGTGACA,0.4709 ± 0.0035
5,TCACCACA,0.204 ± 0.054
6,AAGGTGGA,-0.0394 ± 0.074
7,CTTTCGCC,-0.0672 ± 0.025
8,TATGATGA,-0.156 ± 0.037
9,ACTCAAAT,-0.125 ± 0.039
10,AATCACAC,0.462 ± 0.0075
11,AAGTGCGG,0.247 ± 0.0065
12,AGGCGCTA,0.4421 ± 0.0025
13,CTACATGA,-0.0685 ± 0.044
14,ATTGGCAG,0.0761 ± 0.012
15,AAATAGGA,-0.294 ± 0.053
16,ATTCACAC,0.4763 ± 0.0034
17,ATAACACG,0.325 ± 0.05
18,AAATAGGT,0.0404 ± 0.07
19,ATGAGCAC,-0.247 ± 0.061
20,GTATGCCA,-0.0108 ± 0.032
21,CAGAGGTC,-0.0549 ± 0.0023
22,ATTTCACC,0.167 ± 0.058
23,GTAGCCCA,-0.311 ± 0.012

row,Sequence,PBM E-score of 8-mer
1,AATCTTCA,-0.068 ± 0.038
2,CTTAGCAA,0.0581 ± 0.031
3,AGAGGTCA,-0.0997 ± 0.006
4,TACCTACA,-0.2971 ± 0.00036
5,ATATACGA,-0.298 ± 0.059
6,ACCCTTGC,0.0156 ± 0.051
7,AGATGCTG,-0.149 ± 0.035
8,CCGACATC,-0.0298 ± 0.027
9,GCGCTAAC,0.4144 ± 0.0034
10,AGCCAGAG,-0.0902 ± 0.046
11,AAGGCGAT,0.0522 ± 0.036
12,GAACACTA,0.051 ± 0.077
13,GACCTCAC,0.0743 ± 0.032
14,ACGCGCGA,0.3693 ± 0.0027
15,AAACCAAC,-0.0437 ± 0.062
16,ACCACCTG,0.262 ± 0.056
17,CACCACAC,0.367 ± 0.018
18,CTTGACGC,0.27 ± 0.0032
19,GATTACGA,-0.00232 ± 0.07
20,CAATGGAA,-0.144 ± 0.028
21,GAGCCATC,-0.0135 ± 0.0062
22,GTTAAGCA,0.0703 ± 0.02
23,GGTAACAA,0.198 ± 0.056

row,Sequence,PBM E-score of 8-mer
1,CTTGTTAA,0.236 ± 0.09
2,GCCGCTGA,-0.113 ± 0.074
3,AACTCAAC,-0.0361 ± 0.029
4,GCTCAATA,-0.0299 ± 0.077
5,CGACTCAG,-0.0525 ± 0.0052
6,GAGTGTTA,0.385 ± 0.012
7,CAAGTGTG,0.433 ± 0.0066
8,CTGCTAAC,0.318 ± 0.029
9,CCCACTCG,0.0373 ± 0.049
10,CAAGTGCG,0.389 ± 0.015
11,ACTAGCAA,0.00762 ± 0.0026
12,ACACTTCT,0.4266 ± 0.0042
13,GGGGTGTA,0.175 ± 0.0049
14,ATAGCACC,0.416 ± 0.012
15,ACCGACTC,-0.012 ± 0.041
16,ATTAACAC,0.449 ± 0.0075
17,AGCAGGTA,-0.0669 ± 0.01
18,ACCGACAA,-0.0367 ± 0.05
19,ATTCCCAG,-0.25 ± 0.009
20,TACCTATA,-0.137 ± 0.041
21,CGCTTTCA,0.0848 ± 0.014
22,ATTCACAG,0.355 ± 0.0076
23,GCTCACAC,0.424 ± 0.01

row,Sequence,PBM E-score of 8-mer
1,AGAGTGAT,0.239 ± 0.0043
2,ATCACCAC,0.15 ± 0.0054
3,CAAGTGAC,0.325 ± 0.021
4,CACTTCAG,0.255 ± 0.025
5,AACTGGAG,-0.0661 ± 0.0033
6,CTCGACAA,0.131 ± 0.017
7,CTGTGAAA,0.384 ± 0.0085
8,GACATCGA,-0.0159 ± 0.0023
9,CTCCTAGC,0.0648 ± 0.041
10,GTGTTGAA,0.4 ± 0.013
11,ATGCGATA,0.0765 ± 0.014
12,GACGCGTA,0.0611 ± 0.022
13,CTGTTGGA,0.0599 ± 0.038
14,GCACTAGC,0.0942 ± 0.018
15,AACACCAT,0.3887 ± 0.0029
16,CGCGAACA,0.328 ± 0.007
17,AGCTGTTG,0.2441 ± 0.0021
18,ACGCCTGC,0.24 ± 0.0036
19,AGAGGGTG,0.383 ± 0.011
20,CCTCGCGA,0.281 ± 0.00058
21,CAAGTGGG,0.211 ± 0.016
22,AAGAGGTG,0.4261 ± 0.00096
23,AAGGTGCG,0.45 ± 0.014

row,Sequence,PBM E-score of 8-mer
1,CATTCTTA,-0.235 ± 0.007
2,CTTAAGAC,-0.218 ± 0.055
3,GTGACAAA,0.428 ± 0.029
4,GCACCCCA,0.242 ± 0.0042
5,GCTCGCAA,0.242 ± 0.015
6,GGTGCTAA,0.4753 ± 0.00081
7,AGCGTCCT,-0.167 ± 0.046
8,AGTTGCGA,0.412 ± 0.0052
9,TCACACCA,0.48075 ± 0.00012
10,ACGGTGTC,0.26 ± 0.076
11,AGGCGTAG,0.0703 ± 0.0097
12,ACTGCAGT,0.185 ± 0.034
13,ATCGACAA,0.222 ± 0.036
14,CGTGCTAC,0.185 ± 0.0064
15,GACACAGC,0.1102 ± 0.00023
16,GAACACCC,0.1762 ± 0.00083
17,GACCTGCC,0.148 ± 0.0062
18,CGGGTCAC,0.113 ± 0.024
19,CACACCAA,0.3718 ± 0.0018
20,AGCGCGAT,0.291 ± 0.0076
21,TCGTTTCA,0.145 ± 0.031
22,CATGTCAC,0.352 ± 0.0093
